Screens: PubChem BioAssay, University of Kansas High Throughput Screening Laboratory
The list is not random: actives were taken first. Their share in the collection is about 3.5%.
mHTT-CaM PPI inh: mHTT-calmodulin interaction abrogation; hit rate 3.6% among 190,000; AlphaScreen His-mHTT/GST-CaM binding, luminescence; AID 1671202; inhibition, % at 15 µM;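 note: 0% = both proteins with DMSO and 100% = one protein alone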
Pf apPOL block: Pf-apPOL DNA polymerase inhibition; Recombinant Pf-apPOL, molecular beacon fluorescence, 1.5 h; hit rate 0.25% among 210,000; inhibition, % at 10 µM
* = called active by the depositor; i = inactive; / = no result shown. Cut-off read from the data, not from the text of the source: active = inhibition above about 50%; inactive = the rest.

SMILES	mHTT-CaM PPI inh	Pf apPOL block
O=C(Nc1c(F)cccc1F)N1CCc2[nH]cnc2C1c1ccccn1 (stereo not drawn)	56*	-8
CC(=O)N1CCc2[nH]c3ccc(C(=O)N4CCCC4)cc3c2C1	61*	0
Cc1cc(NC(=O)c2ccc(S(=O)(=O)N(C)C)o2)no1	-14	0
COc1ccccc1CNC(=O)c1nc(-c2ccc(C)cc2)n2c1CCCCC2	61*	-1
CNC(=O)CN1c2ccccc2C(C)(C)C12C=Cc1cc([N+](=O)[O-])ccc1O2 (stereo not drawn)	96*	-4
CNC(=O)N1CCCC(c2cccc(C(=O)N3CCN(c4cccc(C)c4C)CC3)c2)C1 (stereo not drawn)	64*	-9
CCCn1ncc(N2CCC(C(=O)Nc3cc(C)ccc3OC)CC2)cc1=O	77*	-2
NC(=O)c1ccc(-c2ccc(N3C(c4ccsc4)=Cc4ccc(F)cc4C3CC(=O)c3ccco3)cc2)cc1 (stereo not drawn)	58*	-2
Cc1cc(OCC(=O)O/N=C(\N)c2ccccn2)ccc1Cl	i	-2
CCOC(=O)N1CCN(C(=O)CN(c2cccc([N+](=O)[O-])c2)S(=O)(=O)c2ccccc2)CC1	17	-4
O=C1OCCN1C(=O)[C@H]1[C@H](c2ccc(Cl)cc2)C(c2cccc(Cl)c2)=NN1c1ccccc1	46	-5
O=C(C1CCN(c2ccncc2)CC1)N1CCN(c2cccc(C(F)(F)F)c2)CC1	7	1
Cc1cccc(OCC(=O)N2CCc3c(c(-c4nc(-c5cccc(F)c5)no4)nn3C)C2)c1	-13	-4
O=C1C(=Cc2cc3cc(Br)ccc3o2)Oc2c1ccc(O)c2CN1CCN(CCO)CC1	60*	1
CNC(=O)c1cccnc1N1CCSCC1	0	1
c1csc(C2Nc3cccc4cccc(c34)N2)c1	50*	/
O=C(c1cccs1)N1N=C(c2cccs2)CC1c1cc([N+](=O)[O-])ccc1O (stereo not drawn)	48	2
Cc1ccc(/C=C/NC(=O)c2ccco2)cc1C	77*	-4
C[C@H](CCC(=O)OCc1cn(CC(=O)c2ccc(O)cc2)nn1)[C@H]1CC[C@H]2[C@@H]3CC[C@@H]4C[C@H](O)CC[C@]4(C)[C@H]3C[C@H](O)[C@]12C	26	1
COCCn1cc2c3c(cccc31)CN(C(=O)Nc1cccc(C)c1)CC2	-12	-1
CC(=O)c1c(-c2ccccc2)c2cc([N+](=O)[O-])ccc2n1C	5	-1
COCc1c(C(=O)O)nnn1-c1ccc(C)c(C)c1	-7	2
COc1cccc(NC(=O)N2CCCC3(C2)Nc2ccccc2NC3=NC(C)(C)C)c1 (stereo not drawn)	12	2
O=C(Cc1ccc(Br)cc1)Nc1ccc(S(=O)(=O)c2ccc(Cl)nn2)cc1	13	-3
CCN1c2cc(C)ccc2-n2cccc2C12CCN(C(=O)Nc1ccccc1C)CC2	28	2
SMILES	mHTT-CaM PPI inh	Pf apPOL block
O=C(Nc1ccc(Oc2cc(C(F)(F)F)cc(C(F)(F)F)c2)cc1)c1c(F)cccc1Cl	/	0
Cc1ccnc(SCc2cc(=O)c(OC(=O)Cc3ccc([N+](=O)[O-])cc3)co2)n1	88*	0
c1cc(CNc2ccc3c(c2)CCC3)ccn1	35	-3
O=C1NN(c2ccc(Cl)c(Cl)c2)C(=O)/C1=C/c1ccccc1	96*	-3
CC(C)N1CCC(CNC(=O)C(=O)NCCC2=CCCCC2)CC1	-3	-6
Cn1c(SCC(=O)O)nnc1-c1ccc(NC(=O)c2ccccc2Cl)cc1	1	85*
Cc1ccc(-c2cc(C(=O)Nc3ccncc3)c3ccccc3n2)o1	74*	-3
O=C(Nc1cccc(N2CCCN(Cc3cccc(F)c3)C2=O)c1)c1cccs1	-1	-3
O=C(c1ccc2c(c1)OCO2)n1cccn1	-1	66*
O=c1[nH]cnc(O)c1Cc1c(O)nc[nH]c1=O	-3	-4
O=C1CCCC2=C1C(c1ccc([N+](=O)[O-])cc1)C1C(=O)c3ccccc3C1=N2 (stereo not drawn)	26	17
CN1CCC(C2COC2(c2ccccc2)c2ccccc2)CC1 (stereo not drawn)	-4	/
O=[N+]([O-])c1cccc(C=Nc2ccc(O)c(-c3nc4ccccc4[nH]3)c2)c1O	68*	0
CC1=C(C(=O)Nc2ccccn2)C(c2ccc(F)cc2)C2=C(CCCC2=O)N1 (stereo not drawn)	0	2
CC1=C(C(=O)Nc2cccc(C(F)(F)F)c2)C2(CCCCC2)OC1=O	14	-1
CCOC(=O)C(C#N)=CNc1ccccc1SC	/	-7
CCOC(=O)N1CCc2nn(CC(=O)Nc3ccccc3OC)c(=O)cc2C1	15	-3
Cc1ccc(-c2nc3ccccc3s2)cc1NC(=O)c1ccco1	0	-7
CCOc1ccc2c(c1)OC(=Cc1ccc3c(c1)OCO3)C2=O	-6	3
NS(=O)(=O)c1ccc(NC(=O)CC(CC(=O)O)c2ccccc2)cc1 (stereo not drawn)	/	4
Cc1cccc(NC(=O)Cc2nc(-c3ccccc3)n[nH]2)c1	6	-3
Cc1ccnc(Nc2nc(CC(=O)Nc3nnc(C)s3)cs2)c1	56*	22
Clc1cccc(-c2cn3ccccc3n2)c1	4	0
O=C1CCCC(O)=C1C(C#Cc1ccccc1)C1=C(O)CCCC1=O	87*	-2
COc1ncc(C(=O)N2CCN(c3cc(C)ccc3C)CC2)cn1	-1	3
SMILES	mHTT-CaM PPI inh	Pf apPOL block
COc1ccc(CNC(=O)c2cc3c(n2C)CCN(Cc2cccc(F)c2)C3)cc1	28	-4
Cc1cc(C)cc(NC(=O)C2CCN(c3nccc(C)n3)CC2)c1	-7	-4
CCOC(=O)C(=O)N1CCN(c2ncnc3c2nnn3C)CC1	-14	-3
O=C1Cc2ccccc2C1=C1Cc2ccccc2C1	/	12
COc1ccc(-c2csc(=Nc3ccc(Cl)cc3)n2CCCO)cc1F	76*	0
CCN(CCCNS(=O)(=O)c1ccc(Cl)s1)c1cccc(C)c1	65*	-3
CCc1ccc(C(=O)N2CC(c3nc(C)no3)C3(CCOCC3)C2)cc1 (stereo not drawn)	-6	-6
CCC(C(=O)Nc1ccccn1)c1ccccc1 (stereo not drawn)	-4	2
Cc1[nH]c2ccccc2c1C(Nc1ccccc1F)c1ccccn1 (stereo not drawn)	24	-13
COC(=O)c1cccc(C(=O)Nc2ccc(Cl)cc2C)n1	-7	-3
Cc1nc(NC(=O)C2CCCN(c3ccc(-n4cccn4)nn3)C2)sc1C (stereo not drawn)	94*	-8
